# Measurements published in the supplement of paper PMC8728848.
# About 410 targets per protein were measured; listed, in parts, are those with the strongest signals and a random draw of the rest.
# B1: Awp3 (Candida glabrata), B4UN32 (protein)
# chain: MISFVTLLAILGLLSISWADQTVRSVAGDQRVTDPVIVGDNSILDYYGGSNYDFSNNFEIGRGTLYIGKESYFSSFQSAPTDVPNSFHLLIKNTNNLQNNGQFIIENIKRHANQCSNSSIQVFPINFQNDGEFEIISGGVEGRCCLPTSVIAPQNFLNNGKFYYKVLTDTGSIYSGSCMQNVDIGASTTTTVNNNLWEFTGSINAQINGAVSGAAQINLDGSNMFVNANTFSGQVVNLINGGSFLQTSDPLSNIVVINGLGTSDTGVTSIAVKGKGKSFTYNPSSGIVKLTTVEGKTYAYQIGCGYNTKKFITNNDSGASYESADNFFVLTYSEPYSPQTCQLENSSIFSSNFISTSTSSSSSSSSASSLPSSMSSSLPSSLSSSLSSSLSSSMSSSMSSLFIIPPPYTTTRSSGSSIIDTEIVSFYSTTDSPGHTITGTTTTTLYGPHTHSSVSTPSSSSESSTTSNSSIESSSLPHTSVSSTPESSITPSSNTISSSPTSDFSSVQSSSIMESSSVVASSSVINSSSIVDSSSSSASSLPSSMSSSLSSSMSSSLPSSMSSSLSSSLSSSLSSSMSSSMSSLFIIPPPYTTTRSSGSSIIDTEIVSFYSTTDSPGHTITGTTTTTLYGPHTHSSVSTPSSSSESSTTSNSSIESSSLPHTSVSSTPESSITPSSNTISSSPTSDFSSVQSSSIMESSSVVASSSVINSSSIVDSSSSSASSLPSSMPSSLPSSMSSSLSSSMSSSLSSSLSSSLSSSMSSSMSSLFIIPPPYTTTRSSGSSIIDTEIVSFYSTTDSPGHTITGTTTTTLYGPHTHSSVSTPSSSSESSTTSNSSIESSSLPHTSVSSTPESSITPSSNTISSSPTSDFSSVQSSSIMESSSVVASSSATQSSSVINSSSIVDSSSSSASSLPSSMPSSLPSSLSSSLSSSLSSSMSSSMSSLFIIPPPYTTTRSSGSSIIDTEIVSFYSTTDSPGHTITGTTTTTLYESSIYSSSSSTIQESELSNTSRTTMTSNSSVSISSTSSRSSFSNTKSSTIVISQSASLPDSKTDIILSTSSNIGYSSRSLLSDLGTSISDSDIHHSVLHSTESYSSNESGTNPFTSIASLSNFIPESSSHTSTALGSENSVISSDILTTMSHPVATNSGDKPTTPKRSEQVSTTMTSSGPTPDTSSFDTDGMSAYSRPEFTTNSLEVNKSSTSQLGNNKQTFSNLQLESTRPHSENEVDNNTRLLQSIQQSSTYGTNNVNPLSPTGSISIPLTEDGQGDNNNWNSPATNDLCTQISFNLTATTITVTDRITITDSIHDISSEVITSYIYQTIVDQKTVTQTVDGKSLANKMSSIPKPSSRSLIQPQPPVAIELQEGAASTSRVSLVSLFISIILVLL
# Columns and labels:
# Test in all cases: glycan array binding signal (z-score within array); higher = stronger binding
# Details in all cases: glycan notation: IUPAC condensed, linker removed
# [1] = target: Fuc(a1-2)Gal(b1-3)GalNAc(b1-3)Gal(a1-4)Gal(b1-4)Glc
# Procedure, shortened: (§1)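 The Consortium for Functional Glycomics database supplied 3228 glycan arrays, of which those lacking an available protein sequence were dropped. The binding signal, a within-array Z-score, was averaged across arrays of the same protein sequence and across linkers. Negative scores can be read as non-binding.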
# [2] = target: Fuc(a1-2)Gal(b1-3)GlcNAc(b1-2)Man(a1-3)[Fuc(a1-2)Gal(b1-3)GlcNAc(b1-2)Man(a1-6)]Man(b1-4)GlcNAc(b1-4)[Fuc(a1-6)]GlcNAc
# Procedure, shortened: as §1
# [3] = target: Fuc(a1-2)Gal(b1-4)GlcNAc(b1-2)[Fuc(a1-2)Gal(b1-4)GlcNAc(b1-4)]Man(a1-3)[Fuc(a1-2)Gal(b1-4)GlcNAc(b1-2)Man(a1-6)]Man(b1-4)GlcNAc(b1-4)GlcNAc
# Procedure, shortened: as §1
# [4] = target: Fuc(a1-2)Gal(b1-4)[Fuc(a1-3)]GlcNAc(b1-2)Man(a1-3)[Fuc(a1-2)Gal(b1-4)[Fuc(a1-3)]GlcNAc(b1-2)Man(a1-6)]Man(b1-4)GlcNAc(b1-4)[Fuc(a1-6)]GlcNAc
# Procedure, shortened: as §1
# [5] = target: Fuc(a1-2)Gal(b1-4)[Fuc(a1-3)]GlcNAc(b1-3)Gal(b1-4)[Fuc(a1-3)]GlcNAc(b1-3)Gal(b1-4)[Fuc(a1-3)]GlcNAc
# Procedure, shortened: as §1
# [6] = target: Fuc(a1-2)Gal(b1-4)[Fuc(a1-3)]GlcNAc(b1-3)[Neu5Ac(a2-6)Gal(b1-4)GlcNAc(b1-6)]Gal(b1-4)Glc
# Procedure, shortened: as §1
# [7] = target: Fuc(a1-2)[Gal(a1-3)]Gal(b1-4)GlcNAc(b1-2)Man(a1-3)[Fuc(a1-2)[Gal(a1-3)]Gal(b1-4)GlcNAc(b1-2)Man(a1-6)]Man(b1-4)GlcNAc(b1-4)GlcNAc
# Procedure, shortened: as §1
# [8] = target: Fuc(a1-2)[GalNAc(a1-3)]Gal(b1-3)GalNAc(b1-3)Gal(a1-4)Gal(b1-4)Glc
# Procedure, shortened: as §1
# [9] = target: Fuc(a1-2)[GalNAc(a1-4)]Gal(b1-4)GlcNAc
# Procedure, shortened: as §1
# [10] = target: Fuc(a1-3)[Gal(b1-4)]GlcNAc(b1-6)GalNAc
# Procedure, shortened: as §1
# Gal(a1-4)GlcNAc = target: Gal(a1-4)GlcNAc
# Procedure, shortened: as §1
# [11] = target: Gal(b1-3)GlcNAc(a1-6)Gal(b1-4)GlcNAc
# Procedure, shortened: as §1
# [12] = target: Gal(b1-3)GlcNAc(b1-2)Man(a1-3)[Gal(b1-3)GlcNAc(b1-2)Man(a1-6)]Man(b1-4)GlcNAc(b1-4)GlcNAc
# Procedure, shortened: as §1
# [13] = target: Gal(b1-3)GlcNAc(b1-3)Gal(b1-4)GlcNAc(b1-6)[Gal(b1-3)GlcNAc(b1-3)]Gal(b1-4)Glc
# Procedure, shortened: as §1
# [14] = target: Gal(b1-3)GlcNAc(b1-3)Gal(b1-4)[Fuc(a1-3)]GlcNAc(b1-6)[Gal(b1-3)GlcNAc(b1-3)]Gal(b1-4)Glc
# Procedure, shortened: as §1
# [15] = target: Gal(b1-4)GlcNAc(b1-2)Man(a1-3)[Gal(b1-4)GlcNAc(b1-2)Man(a1-6)][GlcNAc(b1-4)]Man(b1-4)GlcNAc(b1-4)[Fuc(a1-6)]GlcNAc
# Procedure, shortened: as §1
# [16] = target: Gal(b1-4)GlcNAc(b1-2)Man(a1-3)[Man(a1-6)]Man(b1-4)GlcNAc(b1-4)GlcNAc
# Procedure, shortened: as §1
# [17] = target: Gal(b1-4)GlcNAc(b1-2)Man(a1-6)[GlcNAc(b1-2)Man(a1-3)]Man(b1-4)GlcNAc(b1-4)GlcNAc
# Procedure, shortened: as §1
# [18] = target: Gal(b1-4)GlcNAc(b1-2)[Gal(b1-4)GlcNAc(b1-4)]Man(a1-3)[Gal(b1-4)GlcNAc(b1-2)[Gal(b1-4)GlcNAc(b1-6)]Man(a1-6)]Man(b1-4)GlcNAc(b1-4)GlcNAc
# Procedure, shortened: as §1
# [19] = target: Gal(b1-4)GlcNAc(b1-3)Gal(b1-4)GlcNAc(b1-2)[Gal(b1-4)GlcNAc(b1-3)Gal(b1-4)GlcNAc(b1-6)]Man(a1-6)[Gal(b1-4)GlcNAc(b1-3)Gal(b1-4)GlcNAc(b1-2)Man(a1-3)]Man(b1-4)GlcNAc(b1-4)[Fuc(a1-6)]GlcNAc
# Procedure, shortened: as §1
# [20] = target: Gal(b1-4)GlcNAc(b1-3)Gal(b1-4)GlcNAc(b1-3)Gal(b1-4)GlcNAc(b1-2)[Gal(b1-4)GlcNAc(b1-3)Gal(b1-4)GlcNAc(b1-3)Gal(b1-4)GlcNAc(b1-6)]Man(a1-6)[Gal(b1-4)GlcNAc(b1-3)Gal(b1-4)GlcNAc(b1-3)Gal(b1-4)GlcNAc(b1-2)Man(a1-3)]Man(b1-4)GlcNAc(b1-4)[Fuc(a1-6)]GlcNAc
# Procedure, shortened: as §1
# [21] = target: Gal(b1-4)GlcNAc(b1-3)Gal(b1-4)GlcNAc(b1-3)Gal(b1-4)GlcNAc(b1-3)Gal(b1-4)GlcNAc(b1-3)Gal(b1-4)GlcNAc(b1-2)Man(a1-3)[Gal(b1-4)GlcNAc(b1-3)Gal(b1-4)GlcNAc(b1-3)Gal(b1-4)GlcNAc(b1-3)Gal(b1-4)GlcNAc(b1-3)Gal(b1-4)GlcNAc(b1-2)Man(a1-6)]Man(b1-4)GlcNAc(b1-4)[Fuc(a1-6)]GlcNAc
# Procedure, shortened: as §1
# [22] = target: Gal(b1-4)GlcNAc(b1-3)Gal(b1-4)GlcNAc(b1-3)Gal(b1-4)GlcNAc(b1-3)Gal(b1-4)GlcNAc(b1-3)Gal(b1-4)GlcNAc(b1-2)[Gal(b1-4)GlcNAc(b1-3)Gal(b1-4)GlcNAc(b1-3)Gal(b1-4)GlcNAc(b1-3)Gal(b1-4)GlcNAc(b1-3)Gal(b1-4)GlcNAc(b1-6)]Man(a1-6)[Gal(b1-4)GlcNAc(b1-3)Gal(b1-4)GlcNAc(b1-3)Gal(b1-4)GlcNAc(b1-3)Gal(b1-4)GlcNAc(b1-3)Gal(b1-4)GlcNAc(b1-2)Man(a1-3)]Man(b1-4)GlcNAc(b1-4)[Fuc(a1-6)]GlcNAc
# Procedure, shortened: as §1
# [23] = target: Gal(b1-4)GlcNAc(b1-3)Gal(b1-4)GlcNAc(b1-3)GalNAc
# Procedure, shortened: as §1
# [24] = target: Gal(b1-4)GlcNAc(b1-3)Gal(b1-4)GlcNAc(b1-6)[Gal(b1-3)]GalNAc
# Procedure, shortened: as §1
# [25] = target: Gal(b1-4)GlcNAc(b1-3)Gal(b1-4)[Fuc(a1-3)]GlcNAc(b1-3)Gal(b1-4)[Fuc(a1-3)]GlcNAc
# Procedure, shortened: as §1
# [26] = target: Gal(b1-4)GlcNAc(b1-3)GalNAc
# Procedure, shortened: as §1
# [27] = target: Gal(b1-4)GlcNAc(b1-3)[Fuc(a1-3)GlcNAc(b1-6)]Gal(b1-4)Glc
# Procedure, shortened: as §1
# Gal3S(b1-4)Glc = target: Gal3S(b1-4)Glc
# Procedure, shortened: as §1
# Gal4S6S(b1-4)GlcNAc = target: Gal4S6S(b1-4)GlcNAc
# Procedure, shortened: as §1
binder,measurement,setting,value
B1,glycan array binding signal (z-score),[1],2.34
same,glycan array binding signal (z-score),[2],1.49
same,glycan array binding signal (z-score),[3],3.23
same,glycan array binding signal (z-score),[4],-0.693
same,glycan array binding signal (z-score),[5],1.19
same,glycan array binding signal (z-score),[6],-1.1
same,glycan array binding signal (z-score),[7],2.45
same,glycan array binding signal (z-score),[8],2.28
same,glycan array binding signal (z-score),[9],-0.218
same,glycan array binding signal (z-score),[10],0.39
same,glycan array binding signal (z-score),Gal(a1-4)GlcNAc,2.25
same,glycan array binding signal (z-score),[11],0.259
same,glycan array binding signal (z-score),[12],2.55
same,glycan array binding signal (z-score),[13],1.3
same,glycan array binding signal (z-score),[14],2.48
same,glycan array binding signal (z-score),[15],1.4
same,glycan array binding signal (z-score),[16],-0.338
same,glycan array binding signal (z-score),[17],0.07
same,glycan array binding signal (z-score),[18],-0.258
same,glycan array binding signal (z-score),[19],-1.19
same,glycan array binding signal (z-score),[20],1.96
same,glycan array binding signal (z-score),[21],0.113
same,glycan array binding signal (z-score),[22],-0.313
same,glycan array binding signal (z-score),[23],1.03
same,glycan array binding signal (z-score),[24],-0.292
same,glycan array binding signal (z-score),[25],0.452
same,glycan array binding signal (z-score),[26],-0.074
same,glycan array binding signal (z-score),[27],-0.665
same,glycan array binding signal (z-score),Gal3S(b1-4)Glc,-0.288
same,glycan array binding signal (z-score),Gal4S6S(b1-4)GlcNAc,0.372
